Data reported in PubChem BioAssay.
Values joined by “and” are separate entries in the source; they are usually repeats but may differ in a detail not shown here. Equal entries are not always repeated. Active and inactive are the calls of the source.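 The calls were made as follows, unless noted: active = thallium flux through the channel raised or lowered by more than 3 SD from vehicle-only wells, actives on both sides; inactive = the rest.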

How the values were obtained:
[1] = liver-stage malaria parasite growth inhibition, primary screen, cell-based, HepG2, luciferase luminescence, HepG2 viability (AID 624349; in the data active = parasite load remaining mostly below about 12%, no sharp cut-off; inactive = mostly above about 10%;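 also: 100% = mean of DMSO negative control wells on the same plate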); details: P. berghei liver stage in HepG2, luciferase luminescence, concentration not given here; parasite load remaining: stronger effect = lower value; viability: measured here: HepG2 viability without parasites
[2] = Cy5 fluorescence interference with SSB-bound oligo, artefact control for HCV NS3 helicase inhibitor project, biochemical, NIH Clinical Collection, E. coli SSB (AID 743268; call rule not given here)
[3] = system: Hepatitis C virus NS3 helicase; assay: HCV NS3 helicase inhibitors, primary screen, biochemical, fluorescence polarization, NIH Clinical Collection (AID 743270; call rule not given here); details: NS3 helicase binding to Cy5-dT15 DNA, stronger effect = higher value, concentration not given here
[4] = target: Single-stranded DNA-binding protein (Escherichia coli (strain K12)) (UniProt P0AGE0); assay: E. coli SSB displacement from DNA, counter-screen for HCV NS3 helicase inhibitor project, biochemical, fluorescence polarization, NIH Clinical Collection (AID 743271; in the data active = inhibition above about 28%); details: stronger effect = higher value, concentration not given here
[5] = fluorescence interference in NS3h assay format, artefact control for HCV NS3 helicase inhibitor project, biochemical, NIH Clinical Collection (AID 743272; call rule not given here;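 also: HCV NS3 helicase with a Cy5 labelled single stranded DNA probe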); details: fluorescence interference counterscreen, stronger effect = lower value
[6] = sensitizers of A549 cells to miR-34 induction, primary screen, imaging, A549 dox-inducible miR-34, nuclei and caspase counts (AID 1347080;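 active = compounds whose cell count with miR-34 switched on is under 0.7 times the count with it off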); details: A549 miR-34 inducible, Hoechst nuclei count, 48 h
[7] = system: F380Y; assay: modulators of BK channel variants, profiling panel, selectivity assay, cell-based, U2OS BacMam, thallium flux, beta subunits (AID 1259406); details: at 30 µM;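 also: initial slope of Thallos dye fluorescence rise after thallium is added; log ratio against the mean of 0.3% DMSO vehicle wells on the same plate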
[8] = system: F380Y/beta2Delta; assay: as above; details: at 30 µM
[9] = system: R275C; assay: as above; details: at 30 µM
[10] = system: R275C/beta1; assay: as above; details: at 30 µM
[11] = system: R275C/beta2Delta; assay: as above; details: at 30 µM
[12] = system: R275C/Slo1WT/beta2; assay: as above; details: at 30 µM
[13] = measured here: relative caspase fold change +Dox/-Dox
[14] = measured here: total cells with miR-34 induction, stronger effect = lower value
[15] = measured here: total cells without miR-34 induction

c1ccc(Cn2ccnc2)cc1
0.727: fold change [6, 13]
inactive: parasite load remaining [1] 66.3% | fluorescence ratio [2] 0.9 | inhibition [3] -1.09% | inhibition [4] 1.97% | fluorescence ratio [5] 0.88 | fold change ([6]; stronger effect = lower value) 1.24 | log fold change Tl+ flux [7] 0.0263 | log fold change Tl+ flux [8] -0.0252 | log fold change Tl+ flux [9] -0.0227 | log fold change Tl+ flux [10] -0.0133 | log fold change Tl+ flux [11] -0.00773 | log fold change Tl+ flux [12] -0.0321
7170: cell count [6, 15]
8900: cell count [6, 14]
67.7%: viability [1]

Cc1ccc(-c2nc3ccc(C)cn3c2CC(=O)N(C)C)cc1
2.59: fold change [6, 13]
80.3% and 64.4%: viability [1]
9130: cell count [6, 14]
inactive: parasite load remaining [1] 37% and 120% | fluorescence ratio [2] 1.04 | inhibition [3] -1.98% | inhibition [4] -2.41% | fluorescence ratio [5] 1.01 | fold change ([6]; stronger effect = lower value) 0.956 | log fold change Tl+ flux [7] -0.0187 | log fold change Tl+ flux [8] 0.00568 | log fold change Tl+ flux [9] -0.0227 | log fold change Tl+ flux [10] -0.0502 | log fold change Tl+ flux [11] -0.00561 | log fold change Tl+ flux [12] 0.00818
9550: cell count [6, 15]

CN1CC[C@@]23CCCC[C@@H]2[C@@H]1Cc1ccc(O)cc13
68.2%: viability [1]
inactive: parasite load remaining [1] 97.8% | fluorescence ratio [2] 0.99 | inhibition [3] -1.98% | inhibition [4] -3.18% | fluorescence ratio [5] 0.91 | log fold change Tl+ flux [7] 0.0229 | log fold change Tl+ flux [8] 0.00585 | log fold change Tl+ flux [9] 0.00894 | log fold change Tl+ flux [10] 0.0266 | log fold change Tl+ flux [11] 0.00635

Cc1ncc2n1-c1ccc(Cl)cc1C(c1ccccc1F)=NC2
1.63: fold change [6, 13]
6400: cell count [6, 15]
6900: cell count [6, 14]
active: log fold change Tl+ flux [7] -0.403 | log fold change Tl+ flux [8] -0.205 | log fold change Tl+ flux [10] -0.128
73.5%: viability [1]
inactive: parasite load remaining [1] 105% | fluorescence ratio [2] 1.04 | inhibition [3] -1.98% | inhibition [4] -3.18% | fluorescence ratio [5] 1.02 | fold change ([6]; stronger effect = lower value) 1.08 | log fold change Tl+ flux [9] -0.0381 | log fold change Tl+ flux [11] -0.00496 | log fold change Tl+ flux [12] 0.000117

CCOC(=O)C1(c2ccccc2)CCN(CCC(C#N)(c2ccccc2)c2ccccc2)CC1
active: log fold change Tl+ flux [10] -0.137 | log fold change Tl+ flux [11] -0.169
inactive: parasite load remaining [1] 6.85% | fluorescence ratio [2] 0.99 | inhibition [3] 1.98% | inhibition [4] 4.52% | fluorescence ratio [5] 0.88 | fold change ([6]; stronger effect = lower value) 1.03 | log fold change Tl+ flux [7] -0.0196 | log fold change Tl+ flux [8] -0.00205 | log fold change Tl+ flux [9] 0.0145 | log fold change Tl+ flux [12] 0.0218
4590: cell count [6, 15]
62%: viability [1]
4740: cell count [6, 14]
1.81: fold change [6, 13]

Oc1ccc2c3c1OC1C(O)CC[C@@]4(O)[C@@H](C2)N(CC2CCC2)CC[C@]314 (some centres undefined)
inactive: parasite load remaining [1] 133% | fluorescence ratio [2] 0.97 | inhibition [3] -1.98% | inhibition [4] 9.14% | fluorescence ratio [5] 0.88
141%: viability [1]

C[N+]1(C)CCN(c2ccccc2)CC1
1.06 and 1.59: fold change [6, 13]
inactive: parasite load remaining [1] 117% | fluorescence ratio [2] 1.03 | inhibition [3] 6.73% | inhibition [4] 2.21% | fluorescence ratio [5] 1.01 | fold change ([6]; stronger effect = lower value) 1.02 and 0.991 | log fold change Tl+ flux [7] -0.0112 | log fold change Tl+ flux [8] -0.0318 | log fold change Tl+ flux [9] -0.0752 | log fold change Tl+ flux [10] 0.0101 | log fold change Tl+ flux [11] 0.00724 | log fold change Tl+ flux [12] -0.0166
9580 and 9940: cell count [6, 15]
87.7%: viability [1]
9770 and 9860: cell count [6, 14]

C[C@]12CCC(=O)C[C@@H]1CC[C@@H]1[C@@H]2CC[C@@]2(C)[C@H]1CC[C@]2(C)O
inactive: parasite load remaining [1] 79.1% | fluorescence ratio [2] 1.04 | inhibition [3] -0.4% | inhibition [4] -3.18% | fluorescence ratio [5] 0.92 | log fold change Tl+ flux [7] 0.00819 | log fold change Tl+ flux [8] 0.0319 | log fold change Tl+ flux [9] -0.0214 | log fold change Tl+ flux [10] 0.0156 | log fold change Tl+ flux [11] 0.0537 | log fold change Tl+ flux [12] 0.012
70.4%: viability [1]

C[C@]12CC[C@H]3[C@@H](CCC4=CC(=O)CC[C@@H]43)[C@@H]1CC[C@@H]2O
8800: cell count [6, 15]
8170: cell count [6, 14]
73.7% and 87.5%: viability [1]
inactive: parasite load remaining [1] 113% and 109% | fluorescence ratio [2] 1 | inhibition [3] -4.36% | inhibition [4] -0.87% | fluorescence ratio [5] 0.98 | fold change ([6]; stronger effect = lower value) 0.927 | log fold change Tl+ flux [7] 0.0331 | log fold change Tl+ flux [8] 0.0141 | log fold change Tl+ flux [9] -0.0315 | log fold change Tl+ flux [10] 0.00735 | log fold change Tl+ flux [11] -0.0135 | log fold change Tl+ flux [12] -0.0416
1.32: fold change [6, 13]

CCCCC/C=C\C/C=C\C/C=C\C/C=C\CCCC(=O)Nc1ccc(O)cc1
inactive: parasite load remaining [1] 94.1% | fluorescence ratio [2] 0.87 | inhibition [3] 0.4% | inhibition [4] 4.52% | fluorescence ratio [5] 0.88 | fold change ([6]; stronger effect = lower value) 1.04 and 0.798
0.71 and 1.12: fold change [6, 13]
5430 and 5550: cell count [6, 14]
5220 and 6950: cell count [6, 15]
87.5%: viability [1]

CC[C@@H]1C=CC=CC[C@H](C)[C@@H](O)[C@@H](C)C(=O)[C@H](C)[C@@H](O)[C@H](C)C(=O)[C@H](C)[C@@H](O)[C@H](C)C=CC(=O)O[C@H]2[C@@H](C)[C@@H](CC1)O[C@@]1(CC[C@@H](C)[C@@H](C[C@H](C)O)O1)[C@@H]2C
inactive: fluorescence ratio [2] 1.01 | inhibition [3] 4.36% | inhibition [4] 7.6% | fluorescence ratio [5] 0.98 | log fold change Tl+ flux [10] 0.0227 | log fold change Tl+ flux [11] -0.0422 | log fold change Tl+ flux [12] -0.0132
67.4%: viability [1]
active: parasite load remaining [1] 1.55% | log fold change Tl+ flux [7] -0.509 | log fold change Tl+ flux [8] -0.884 | log fold change Tl+ flux [9] -0.133

CC[C@@H](C(N)=O)N1CCCC1=O
inactive: parasite load remaining [1] 91.8% and 41.8% | fluorescence ratio [2] 1.01 | inhibition [3] 7.52% | inhibition [4] 9.91% | fluorescence ratio [5] 1.02 | fold change ([6]; stronger effect = lower value) 1.08 and 0.876 | log fold change Tl+ flux [7] -0.0178 | log fold change Tl+ flux [8] -0.0158 | log fold change Tl+ flux [9] 0.037 | log fold change Tl+ flux [10] -0.0285 | log fold change Tl+ flux [11] -0.00577 | log fold change Tl+ flux [12] -0.0311
70% and 106%: viability [1]
10400 and 11900: cell count [6, 15]
1.59 and 0.289: fold change [6, 13]
11300 and 10400: cell count [6, 14]

c1cncc(C2CCCN2)c1 (centres undefined)
9590: cell count [6, 14]
inactive: parasite load remaining [1] 96.8% | fluorescence ratio [2] 1.01 | inhibition [3] -1.98% | inhibition [4] -1.64% | fluorescence ratio [5] 0.95 | fold change ([6]; stronger effect = lower value) 0.916
74.2%: viability [1]
2.18: fold change [6, 13]
10500: cell count [6, 15]

COc1ccc(CCN)cc1OC
8740: cell count [6, 14]
0.533: fold change [6, 13]
7830: cell count [6, 15]
inactive: parasite load remaining [1] 69.1% | fluorescence ratio [2] 0.93 | inhibition [3] -0.22% | inhibition [4] 5.91% | fluorescence ratio [5] 0.92 | fold change ([6]; stronger effect = lower value) 1.12 | log fold change Tl+ flux [7] -0.0565 | log fold change Tl+ flux [8] -0.0175 | log fold change Tl+ flux [9] -0.00436 | log fold change Tl+ flux [10] -0.0128 | log fold change Tl+ flux [11] -0.00532 | log fold change Tl+ flux [12] -0.0122
72%: viability [1]

C[C@]12CC[C@H](O)CC1=CC[C@@H]1[C@@H]2CC[C@@]2(C)[C@H]1CC[C@]2(C)O
inactive: parasite load remaining [1] 67.4% | fluorescence ratio [2] 1.04 | inhibition [3] -1.19% | inhibition [4] -4.72% | fluorescence ratio [5] 1.02 | log fold change Tl+ flux [7] 0.0283 | log fold change Tl+ flux [8] 0.0164 | log fold change Tl+ flux [9] 0.0183 | log fold change Tl+ flux [10] 0.0261 | log fold change Tl+ flux [11] -0.00697 | log fold change Tl+ flux [12] 0.057
70.8%: viability [1]

CS(=O)(=O)Nc1ccc(Cc2noc(-c3ccc4[nH]cc(CCN)c4c3)n2)cc1
9380 and 8560: cell count [6, 14]
active: fluorescence ratio [2] 0.59 | inhibition [4] 36.6% | fluorescence ratio [5] 0.8
2.28 and 0.865: fold change [6, 13]
inactive: parasite load remaining [1] 62% | inhibition [3] 3.28% | fold change ([6]; stronger effect = lower value) 0.897 | fold change ([6]; stronger effect = lower value, cell number ratio, induced over uninduced) 0.9 | log fold change Tl+ flux [7] -0.0227 | log fold change Tl+ flux [8] -0.088 | log fold change Tl+ flux [9] -0.054 | log fold change Tl+ flux [10] 0.0159 | log fold change Tl+ flux [11] -0.0492 | log fold change Tl+ flux [12] 0.0125
10500 and 9520: cell count [6, 15]
68.7%: viability [1]

O=C1CN=C(c2ccccc2)c2cc([N+](=O)[O-])ccc2N1
9590: cell count [6, 15]
1.76: fold change [6, 13]
inactive: parasite load remaining [1] 89.5% | fluorescence ratio [2] 1.05 | inhibition [3] 5.94% | inhibition [4] 2.21% | fluorescence ratio [5] 1.04 | fold change ([6]; stronger effect = lower value) 0.945 | log fold change Tl+ flux [7] 0.0223 | log fold change Tl+ flux [8] 0.0172 | log fold change Tl+ flux [9] -0.0214 | log fold change Tl+ flux [11] 0.0168 | log fold change Tl+ flux [12] 0.00947
68.5%: viability [1]
9060: cell count [6, 14]
active: log fold change Tl+ flux [10] -0.097
